Screening results: PubChem, Broad Institute
Tgondii IFNg: blocks Toxoplasma gondii growth in the presence of IFN-gamma; Toxoplasma gondii growth in IFN-gamma-treated host cells; stronger effect = lower value; activity change, negative = inhibition, % (no concentration beside the values); 69,000 compounds, 3.8% hits; AID 1259416; in the data active = activity change below about -70%, passing the limit was not always enough;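 note: host cells are HeLa cells infected with Toxoplasma gondii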
* marks the source's active call; other numbers are inactive results; ! = a repeat was not active. This is one part of a sample in which hits are shown more often than they occur.

Results for CCOc1ccc(-c2nc3c(s2)CN(C(=O)Nc2cc(C)ccc2OC)CC3)cc1 ?
Tgondii IFNg: -104.5*

What do the screens show for `CC[C@@H](C(=O)C(C)[C@@H](O)[C@H](C)CCc1ccc(C)c(O)c1C(=O)O)C1OC(CC)(C2CC[C@](O)(CC)[C@H](C)O2)C[C@@H]1C` (some centres not stated)?
Tgondii IFNg: -74.3*

What do the screens show for `CCN1c2cc(C)ccc2-n2cccc2C12CCN(S(=O)(=O)c1ccc3c(c1)oc(=O)n3C)CC2`?
Tgondii IFNg: 61.0

Results for COC(=O)c1oc2c(c1C)C(=O)CC(c1ccc(OC)c(OC)c1)C2 (configuration not stated) ?
Tgondii IFNg: 46.8

Results for COc1ccc(S(=O)(=O)N2CCc3nc(-c4ccccc4)sc3C2)cc1 ?
Tgondii IFNg: -19.7

How did Fc1ccc(Nc2nc(SCc3ccc(Cl)cc3)nc3ccccc23)cc1F do in these assays?
Tgondii IFNg: -21.2

How did Cc1cnn(Cc2ccc(Cl)cc2)c1NC(=O)c1c(C)oc2c1C(=O)CCC2 do in these assays?
Tgondii IFNg: -3.1

Results for CCOC(=O)c1nc(Nc2cccc(C)c2)c2ccccc2n1 ?
Tgondii IFNg: -9.7

What do the screens show for `CCS(=O)(=O)N1C[C@H]2COC[C@@H](Cc3nc(C)no3)[C@H]2C1`?
Tgondii IFNg: -8.3

What do the screens show for `CC(Cc1ccncc1)NC(=O)C(C)(C)NC(=O)c1cccs1` (configuration not stated)?
Tgondii IFNg: 2.5

Results for Cc1ccc2nc(C)cc(OCC(=O)Nc3cccc(-n4cccn4)c3)c2c1 ?
Tgondii IFNg: -65.7

Results for CCN(CC)C(=O)CN1CCC(c2cc3nc(N(CC)CC)ncc3c(=O)[nH]2)CC1 ?
Tgondii IFNg: 13.4

How did CCc1cnc(N2CCc3ncnc(OC)c3CC2)nc1 do in these assays?
Tgondii IFNg: -32.1

How did CCOCCOc1ccccc1C(N)=O do in these assays?
Tgondii IFNg: 24.6

What do the screens show for `CCc1ccccc1-c1cccc(N2CCNCC2)n1`?
Tgondii IFNg: -6.4

Results for COc1cccc(-c2nc3c(s2)CN(C(=O)Nc2ccc(Cl)cc2)CC3)c1 ?
Tgondii IFNg: -91.6*

How did Cc1ccc(C2c3[nH]c4ccccc4c3CCN2C(=O)c2ccnn2C)cc1 (configuration not stated) do in these assays?
Tgondii IFNg: 175.2

What do the screens show for `Cc1ccc2c(c1)NC1(CCN(C(=O)Nc3ccccc3Cl)CC1)c1cccn1-2`?
Tgondii IFNg: 30.5

What do the screens show for `CCC1CN(Cc2c(Cl)ccc(O)c2Cl)CCN1C(C)C` (configuration not stated)?
Tgondii IFNg: 4.1

What do the screens show for `Fc1ccc(CSc2nc(Nc3ccc(F)c(F)c3)c3ccccc3n2)cc1`?
Tgondii IFNg: -80.5*

How did O=C(c1csc(-c2ccc(N3CCCC3)nc2)n1)N1CCC2(CC1)OCCO2 do in these assays?
Tgondii IFNg: 41.1

How did COc1ccc(-c2nc3c(s2)CN(S(=O)(=O)c2cccc(F)c2)CC3)cc1OC do in these assays?
Tgondii IFNg: 28.7

Results for COc1cc(-c2coc3cc(OCc4ccccc4)c(OC)c(O)c3c2=O)cc(O)c1OC ?
Tgondii IFNg: -85.9*

Results for O=c1[nH]nc(C(F)(F)F)n2cccc12 ?
Tgondii IFNg: -103.8*

What do the screens show for `C=CCSc1ncnc2c1sc1nc(C)cc(C)c12`?
Tgondii IFNg: 99.1

What do the screens show for `COc1ccccc1NC(=O)c1c(O)c2cccnc2[nH]c1=O`?
Tgondii IFNg: 50.3

Results for O=C(Cn1ncc2c(N3CCCCCC3)ncnc21)NCc1ccc(F)c(Cl)c1 ?
Tgondii IFNg: 3.3

How did O=C(O)C1C2C=CC(C2)C1C(=O)Nc1cccc2cccnc12 (configuration not stated) do in these assays?
Tgondii IFNg: 10.4

How did O=C(Cn1ncc2c(N3CCN(c4ccccn4)CC3)ncnc21)NCc1cccnc1 do in these assays?
Tgondii IFNg: 11.2

Results for COc1cccc(CN2CCCCC2CN2CCOCC2)c1F (configuration not stated) ?
Tgondii IFNg: 2.2

What do the screens show for `CCn1c(C2CCN(C(=O)c3ccc(-c4ncc[nH]4)s3)CC2)n[nH]c1=O`?
Tgondii IFNg: -47.1

What do the screens show for `CCc1cc(-c2cc(F)c3c(c2)CC(CN)O3)nc(N2CCOCC2)n1` (configuration not stated)?
Tgondii IFNg: -8.5

How did CNC(=O)CN1CCO[C@H]2CN(C(=O)c3cccn3C)C[C@@H]21 do in these assays?
Tgondii IFNg: 28.8

What do the screens show for `Cc1oc(-c2ccc(C(=O)NCCN3CCCC3)cc2)nc1CN1CCN(c2ccccc2)CC1`?
Tgondii IFNg: -76.0*

Results for CSc1ccc(C2c3[nH]c4ccccc4c3CCN2C(=O)c2cccc(F)c2)cc1 (configuration not stated) ?
Tgondii IFNg: 14.8

Results for COc1ccc(CCC(=O)N2CCN(S(=O)(=O)c3cc4c5c(c3)CCN5C(=O)CC4)CC2)cc1 ?
Tgondii IFNg: 35.7

What do the screens show for `CCOc1ncccc1-c1cc(CC)nc(N(C)C)n1`?
Tgondii IFNg: 6.0

How did C/C=C/c1ccc(C2[C@H]3CNC[C@@H]2N3C(=O)NC2CCCCC2)cc1 (some centres not stated) do in these assays?
Tgondii IFNg: -76.2*!

What do the screens show for `CC(C)C1N=C2c3ccccc3N=C(SCc3ccc(Cl)cc3)N2C1=O` (configuration not stated)?
Tgondii IFNg: -3.2

How did c1coc(CN2C[C@@H](OCCCn3cccn3)[C@@H]3OCCC[C@@H]32)c1 do in these assays?
Tgondii IFNg: -30.4

How did Cc1cc(Nc2cc(C(F)(F)F)nc3c(Cl)cccc23)on1 do in these assays?
Tgondii IFNg: -80.4*

Results for COc1cccc(NC(=O)N2CCc3nc(-c4ccc(C)cc4)sc3C2)c1 ?
Tgondii IFNg: -121.2*

How did CCCCC(CC)CNC(=O)CCCCCN1C(=O)c2ccccc2C1=O (configuration not stated) do in these assays?
Tgondii IFNg: 13.2

How did CN(c1ccc(F)cc1)c1ccc2ccc(C(=O)NCCN3CCOCC3)cn12 do in these assays?
Tgondii IFNg: 431.4

How did COc1cccc(C(=O)N2CCC3(CC2)C(=O)N(C)CCN3Cc2csc(C)n2)c1 do in these assays?
Tgondii IFNg: 23.2

Results for C[C@]12CCC3c4ccc(OS(=O)(=O)O)cc4CCC3C1CC[C@H]2O (some centres not stated) ?
Tgondii IFNg: 9.0

What do the screens show for `CC(=O)N1CCS(=O)(=O)[C@H]2CCN(CC3CC3)CC[C@@H]21`?
Tgondii IFNg: -1.0

How did N#Cc1ccc(OCc2c(Cl)sc3ccc(Cl)cc23)cc1 do in these assays?
Tgondii IFNg: -6.0

What do the screens show for `COc1cncc(C(=O)Nc2cc(OC)ccc2OC)c1`?
Tgondii IFNg: 77.4

What do the screens show for `CCOc1cccc(C2c3[nH]c4ccccc4c3CCN2C(=O)CCC2CCCC2)c1` (configuration not stated)?
Tgondii IFNg: 125.1

Results for CCOc1ccc2[nH]c(=O)c(CN3CCCN(C(=O)C4CC4)CC3)cc2c1 ?
Tgondii IFNg: -82.7*

What do the screens show for `Cc1nc(SCC(=O)NC(C)COc2c(C)cccc2C)n[nH]1` (configuration not stated)?
Tgondii IFNg: -1.0

What do the screens show for `S=c1n(-c2ccccc2)cnn1CN1CCOCC1`?
Tgondii IFNg: 10.3

Results for Cc1cccc(C2(O)C(=O)N(Cc3nc(-c4ccccc4)oc3C)c3ccccc32)c1 (configuration not stated) ?
Tgondii IFNg: -35.8
